# Assay results reported in PubChem BioAssay (Tox21).
# Inconclusive results are not listed. A call without a number means that no potency is given here. Activity calls are given as the source filed them. Unless noted, calls follow the shape of the dose curve; as a rule, active = well fitted curve in the direction sought with a large enough effect in the repeat runs; inconclusive = weak or mixed curves; inactive = no such curve, though single readings can be large; an effect the other way counts as inactive or inconclusive.
# What was measured:
# [1] = target: Luciferin 4-monooxygenase (Photinus pyralis) (UniProt P08659); assay: qHTS assay to identify small molecule inhibitors of firefly luciferase (AID 1224835); also: nearly all actives have a fitted effect of over 25% in size; also: potency is read from the fitted curve at half-maximal effect; settings: purified P. pyralis luciferase, luminescence inhibition; series mostly up to 115 µM
# Procedure, shortened: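 Quantitative HTS format; KM concentrations of both substrates. Purified P. pyralis FLuc activity quantified from luminescence images.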
# [2] = qHTS assay to identify small molecule agonists of the constitutive androstane receptor (CAR) signaling pathway - cell viability counter screen (AID 1224836); settings: HepG2-CYP2B6-hCAR viability, CellTiter-Fluor, 23 h, PK11195 added to every well; series mostly up to 92.4 µM; also: nearly all actives have a fitted effect of over 45% in size
# Procedure, shortened: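 Fluorescence from CellTiter-Fluor indicates live cells after 23 h exposure. The human hepatoma line expresses hCAR and a CYP2B6-2.2kb reporter. Incubation medium contains 0.75 uM PK11195 (final).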
# [3] = qHTS assay to identify small molecule antagonists of the constitutive androstane receptor (CAR) signaling pathway - cell viability counter screen (AID 1224837); settings: HepG2-CYP2B6-hCAR viability, CellTiter-Fluor, 23 h, co-treated with 50 nM CITCO; series mostly up to 92.4 µM; also: nearly all actives have a fitted effect of over 45% in size
# Procedure, shortened: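 HepG2 cells stably carrying hCAR and CYP2B6-2.2kb reporter, stimulated with 50 nM CITCO and compounds at 15 concentrations for 23 h at 37 C. Viability measured by CellTiter-Fluor fluorescence.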
# [4] = target: Nuclear receptor subfamily 1 group I member 3 (Homo sapiens) (UniProt Q14994); assay: qHTS assay to identify small molecule antagonists of the constitutive androstane receptor (CAR) signaling pathway (AID 1224838); settings: HepG2-CYP2B6-hCAR luciferase, CITCO-stimulated, 24 h; series mostly up to 92.4 µM; also: nearly all actives have a fitted effect of over 40% in size; also: potency is read from the fitted curve at half-maximal effect
# Procedure, shortened: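 HepG2 cells stably carrying hCAR and a CYP2B6-2.2kb luciferase reporter, seeded 4 hrs before compound (15 concentrations). Stimulated with 50 nM CITCO for 24 hr at 37 C. ONE-Glo luminescence read after 30 min at room temperature.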
# [5] = target: Nuclear receptor subfamily 1 group I member 3 (Homo sapiens) (UniProt Q14994); assay: qHTS assay to identify small molecule agonists of the constitutive androstane receptor (CAR) signaling pathway (AID 1224839); settings: HepG2 hCAR CYP2B6-luciferase, agonist mode, 24 h; series mostly up to 42.5 µM; also: nearly all actives have a fitted effect of over 15% in size; also: potency is read from the fitted curve at half-maximal effect
# Procedure, shortened: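 Stable hCAR/CYP2B6-2.2kb HepG2 line in DMEM with 10% FBS; compounds (15 concentrations) and 0.75 uM PK11195 final, 24 h at 37 C/5% CO2, then ONE-Glo luminescence after 30 min.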
# [6] = qHTS assay to identify small molecule antagonists of the estrogen related receptor signaling pathway with the pleiotropic PPARgamma coactivator (PGC) from Tox21 10K library - cell viability counter screen (AID 1224840; active = well fitted cell-killing curve with a large enough effect in the repeat runs, not every such curve was filed as active; also: nearly all actives have a fitted effect of over 40% in size; also: potency is read from the fitted curve at half-maximal effect); settings: PGC/ERR reporter cells viability, CellTiter-Fluor, 17.5 h; series mostly up to 92.4 µM
# Procedure, shortened: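 PGC/ERR cells (2,000/well) plated 6 h, then compound-treated for 17.5 h at 37 C. Viability measured by CellTiter-Fluor fluorescence after 30 min at 37 C, multiplexed with the pathway assay.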
# [7] = qHTS assay to identify small molecule antagonists of the estrogen related receptor signaling pathway with the pleiotropic PPARgamma coactivator (PGC) from Tox21 10K library (AID 1224841; call rule not given here; also: actives are mostly falling curves and most rising ones were filed inactive; nearly all actives have a fitted effect of over 50% in size; also: potency is read from the fitted curve at half-maximal effect); settings: PGC/ERR reporter cell line, ONE-Glo luciferase, 18 h; series mostly up to 92.4 µM
# Procedure, shortened: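 PGC/ERR cell line, 2,000 cells/well, pre-incubated 6 hours at 37 C, then exposed to compounds for 18 hours at 37 C; luciferase read with One-Glo luminescence after 30 min at room temperature.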
# [8] = qHTS assay to identify small molecule agonists of the estrogen related receptor signaling pathway with the pleiotropic PPARgamma coactivator (PGC) from Tox21 10K library (AID 1224842); settings: PGC/ERR reporter cell line, luciferase ONE-Glo, 18 h; series mostly up to 92.4 µM; also: nearly all actives have a fitted effect of over 15% in size
# Procedure, shortened: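 PGC/ERR reporter cells (NTP line) were seeded 2,000 per well, rested 6 h at 37 C/5% CO2, then pin-dosed with compounds in DMSO for 18 h at 37 C; luciferase read by One-Glo luminescence after 30 min at room temperature.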
# [9] = target: Thyrotropin receptor (Homo sapiens) (UniProt P16473); assay: qHTS assay to identify small molecule agonists of the thyroid stimulating hormone receptor (TSHR) signaling pathway (AID 1224843; calls by dose curve; also: nearly all actives have a fitted effect of over 45% in size); settings: TSHR-HEK293 cells, cAMP HTRF, agonist mode, 30 min; series mostly up to 92.4 µM
# Procedure, shortened: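 TSHR-expressing HEK293 cells (800 per well) were exposed to compounds for 30 min at room temperature. cAMP was then detected by HTRF competition with cAMP-d2 and anti-cAMP cryptate, read after 1 h at room temperature. Fifteen concentrations, triplicate.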
# Thyrotropin receptor (Homo sapiens), sequence (P16473 whole entry, looked up): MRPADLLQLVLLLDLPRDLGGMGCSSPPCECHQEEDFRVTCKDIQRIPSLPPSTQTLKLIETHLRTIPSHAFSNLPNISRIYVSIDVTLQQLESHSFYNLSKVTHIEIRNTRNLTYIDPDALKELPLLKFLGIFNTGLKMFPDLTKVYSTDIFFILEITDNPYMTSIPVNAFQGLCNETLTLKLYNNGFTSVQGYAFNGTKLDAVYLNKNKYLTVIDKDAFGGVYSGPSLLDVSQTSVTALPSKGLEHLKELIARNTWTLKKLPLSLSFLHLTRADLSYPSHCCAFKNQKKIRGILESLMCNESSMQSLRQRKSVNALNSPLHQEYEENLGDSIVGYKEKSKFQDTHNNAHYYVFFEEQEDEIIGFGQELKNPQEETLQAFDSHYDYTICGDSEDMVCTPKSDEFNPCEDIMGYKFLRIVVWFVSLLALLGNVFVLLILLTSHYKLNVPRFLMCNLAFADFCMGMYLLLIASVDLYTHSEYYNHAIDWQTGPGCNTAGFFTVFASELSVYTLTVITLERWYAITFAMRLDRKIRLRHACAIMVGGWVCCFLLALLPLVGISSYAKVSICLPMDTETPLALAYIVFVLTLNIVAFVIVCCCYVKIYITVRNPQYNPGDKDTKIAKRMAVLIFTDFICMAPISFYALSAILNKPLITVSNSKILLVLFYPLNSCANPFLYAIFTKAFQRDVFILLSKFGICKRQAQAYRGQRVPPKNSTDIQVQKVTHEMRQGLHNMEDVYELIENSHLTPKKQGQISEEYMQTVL
# Luciferin 4-monooxygenase (Photinus pyralis), sequence (P08659 whole entry, looked up): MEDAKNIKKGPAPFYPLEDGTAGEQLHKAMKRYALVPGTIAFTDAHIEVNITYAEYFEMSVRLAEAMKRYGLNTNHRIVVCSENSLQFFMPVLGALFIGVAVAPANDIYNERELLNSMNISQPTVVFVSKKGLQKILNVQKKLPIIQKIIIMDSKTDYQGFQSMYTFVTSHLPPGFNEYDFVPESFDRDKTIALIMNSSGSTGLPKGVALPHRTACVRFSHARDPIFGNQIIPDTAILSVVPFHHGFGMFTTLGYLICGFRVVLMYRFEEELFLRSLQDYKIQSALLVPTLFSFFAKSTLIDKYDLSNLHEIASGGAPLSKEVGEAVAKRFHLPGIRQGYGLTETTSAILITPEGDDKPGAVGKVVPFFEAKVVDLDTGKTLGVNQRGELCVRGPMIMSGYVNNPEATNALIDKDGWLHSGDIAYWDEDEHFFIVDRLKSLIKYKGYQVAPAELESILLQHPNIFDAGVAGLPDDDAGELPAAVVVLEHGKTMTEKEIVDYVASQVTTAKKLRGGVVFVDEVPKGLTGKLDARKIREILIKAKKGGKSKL
# Nuclear receptor subfamily 1 group I member 3 (Homo sapiens), sequence (Q14994 whole entry, looked up): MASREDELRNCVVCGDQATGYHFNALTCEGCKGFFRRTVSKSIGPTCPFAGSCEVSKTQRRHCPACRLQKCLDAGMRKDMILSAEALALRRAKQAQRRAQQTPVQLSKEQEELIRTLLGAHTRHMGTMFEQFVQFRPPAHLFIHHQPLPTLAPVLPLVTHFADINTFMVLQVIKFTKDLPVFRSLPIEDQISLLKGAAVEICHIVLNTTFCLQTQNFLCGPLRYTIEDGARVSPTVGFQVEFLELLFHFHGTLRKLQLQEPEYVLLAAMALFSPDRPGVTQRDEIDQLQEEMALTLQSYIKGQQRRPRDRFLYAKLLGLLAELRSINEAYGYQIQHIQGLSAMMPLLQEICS
SMILES,Potency [1],Potency [2],Potency [3],Potency [4],Potency [5],Potency [6],Potency [7],Potency [8],Potency [9]
CN(C)c1ccc(C(c2ccccc2)c2ccc(N(C)C)cc2)cc1,inactive,inactive,inactive,inactive,inactive,inactive,27.3 µM (active),inactive,inactive
CNCCCCOc1ccccc1Cc1ccccc1,inactive,–,–,–,inactive,29.8 µM (active),–,–,inactive
COc1ccc(C(=O)Nc2nc3ccccc3c(NCc3ccccc3)c2C#N)cc1,inactive,inactive,inactive,inactive,21.7 µM (active),inactive,–,inactive,inactive
O=C(Nc1ccccc1)c1ccccc1O,15.9 µM (active),inactive,inactive,inactive,27.3 µM (active),–,–,inactive,–
Clc1ccc(Cn2c(CN3CCCC3)nc3ccccc32)cc1,inactive,inactive,–,11.9 µM (active),11.9 µM (active),inactive,–,–,inactive
COC(=O)C1=C(C)NC(COC(N)=O)=C(C(=O)OC(C)C)C1c1cccc(Cl)c1Cl (centres undefined),inactive,inactive,inactive,inactive,inactive,–,–,inactive,inactive
Cc1c(N)cccc1[N+](=O)[O-],inactive,inactive,inactive,inactive,inactive,inactive,inactive,inactive,inactive
CC(C)OC(=O)C(C)N(C(=O)c1ccccc1)c1ccc(F)c(Cl)c1 (centres undefined),inactive,–,inactive,inactive,48.6 µM (active),–,21.7 µM (active),inactive,–
CCCCCCCCCCCCCCCCCCOS(=O)(=O)O,inactive,inactive,inactive,–,–,–,–,inactive,–
